Screens deposited in PubChem by National Center for Advancing Translational Sciences (NCATS).
PKM2 inhibitor – qHTS Assay for Inhibitors of Human Muscle isoform 2 Pyruvate Kinase; Pyruvate kinase PKM (Homo sapiens), P14618; AID 1634, 2009; actives 0.058% (n = 260,000); purified PKM2, ATP generation, Kinase-Glo luminescence; Potency, µM (series often up to 57.5 µM), most hits filed as inhibitors; further: nearly all actives have a fitted effect of over 60% in size
Target sequence (P14618 whole entry, looked up, canonical isoform): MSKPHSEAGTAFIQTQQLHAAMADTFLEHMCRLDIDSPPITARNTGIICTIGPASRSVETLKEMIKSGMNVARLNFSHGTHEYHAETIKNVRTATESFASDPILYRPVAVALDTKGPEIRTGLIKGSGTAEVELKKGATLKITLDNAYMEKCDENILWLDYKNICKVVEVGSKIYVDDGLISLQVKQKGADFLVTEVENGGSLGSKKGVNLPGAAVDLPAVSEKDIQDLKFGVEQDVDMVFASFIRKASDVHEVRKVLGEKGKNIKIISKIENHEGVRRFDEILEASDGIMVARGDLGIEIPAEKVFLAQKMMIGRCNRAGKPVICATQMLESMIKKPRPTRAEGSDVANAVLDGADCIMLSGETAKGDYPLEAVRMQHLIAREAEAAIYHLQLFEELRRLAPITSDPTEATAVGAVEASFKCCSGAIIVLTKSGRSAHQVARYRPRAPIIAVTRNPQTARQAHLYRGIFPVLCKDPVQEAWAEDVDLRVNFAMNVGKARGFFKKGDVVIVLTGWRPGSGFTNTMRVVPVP
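Coupled luciferase luminescence (Kinase-Glo) detects ATP generated from 0.1 mM ADP and 0.5 mM PEP in imidazole buffer pH 7.2 with KCl, MgCl2; 1 h at room temperature. Enzyme at intermediate activity; normalized to uninhibited and no-enzyme controls.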
PKM2 inh dose – Confirmation Concentration-Response Assay for Inhibitors of Human Muscle isoform 2 Pyruvate Kinase; AID 2263, 2010; shares compounds with PKM2 inhibitor; Potency, µM (doses to about 57.5 µM), actives largely listed as inhibitors; actives 50% (n = 55); purified hPK-M2, Kinase-Glo ATP luminescence, 1 h
PKM2 FLuc cs – Secondary assay for Inhibitors of Human Pyruvate Kinase M2 isoform: FLuc Counterscreen. shares compounds with PKM2 inhibitor. Kinase-Glo firefly luciferase, luminescence, 8 min. Potency, µM (titrated, usually from 57.5 µM), usual class: inhibitors. actives 30% (n = 55). AID 2265, 2010
PKM2 inh LDH – Secondary assay for Inhibitors of Human Pyruvate Kinase M2 isoform | AID 2267, 2010 | Potency, µM (top dose mostly 57.5 µM), usual class: inhibitors | shares compounds with PKM2 inhibitor | 55 tested, under 10 active | purified hPK-M2, LDH-coupled NADH fluorescence kinetic
Numbers stand for hits; – = inactive; ? = inconclusive; · = no result given. Many of the other results were omitted from the sample, so hits are more common in it than they were. The call rests on the fitted dose curve; in most records, active means well fitted curve in the direction sought with a large enough effect; inconclusive means small, poorly fitted or top-dose-only effect, or another doubt; inactive means no such curve, though single readings can be large; an effect the other way counts as inactive or inconclusive.

SMILES	PKM2 inhibitor	others
C/C=C/C=C\C(=O)Nc1cccc(C2=NOC3(C2)C[C@@H](C(N)=O)N(C(=O)/C(C)=C/C)C3)c1 (stereo partly drawn)	–
Cc1ccc(Nc2c(-c3ccc(C)o3)nc3ccccn23)cc1	·	PKM2 inh dose=–;PKM2 FLuc cs=–;PKM2 inh LDH=4.61µM
Cc1ccc(-c2nc3cnccn3c2Nc2ccc3c(c2)OCO3)o1	–
O=C(c1ccncc1)N1N=C(c2ccc(Cl)cc2)CC1c1ccccc1O (stereo not drawn)	–
Cc1cccc(CSc2ccc3nnc(-c4ccccn4)n3n2)c1	–
O=C1CC2C(=O)NCCN2C(=NC(=O)c2ccccc2)N1 (stereo not drawn)	–
CCCCOC(=O)c1ccc(Nc2ccc([N+](=O)[O-])cn2)cc1	–
Clc1ccccc1CSc1nnc(-c2cccnc2)n1Cc1ccco1	–
Cc1ccc(Nc2c(-c3ccc(C)o3)nc3cnccn23)cc1	–
Cc1ccc(-c2nn(-c3ccccc3)cc2C2SCC(=O)N2Cc2ccccc2)o1 (stereo not drawn)	–
Cc1ccc2nc(-c3ccc(C)o3)c(Nc3ccccc3)n2c1	·	PKM2 inh dose=–;PKM2 FLuc cs=–;PKM2 inh LDH=?
O=C1COc2ccc(C(=O)CSc3nnnn3-c3ccccc3)cc2N1	–
Cn1c(CNC(=O)c2ccccc2F)nnc1SCC(=O)NCc1ccccc1	–
CCOc1cc(NC(=S)NCC2CCCO2)c(OCC)cc1NC(=O)CC (stereo not drawn)	–
Cc1cccc(N2CCN(C(=O)CCCn3c(=S)[nH]c4cc5c(cc4c3=O)OCO5)CC2)c1C	–
N#C/C(=C\c1cccc([N+](=O)[O-])c1)C(=O)NCc1ccc(Cl)cc1	–
Cc1ccc(-c2cc(-c3ccc(C)o3)nc(N)c2C#N)cc1	–
Fc1ccccc1-c1ccc(-c2nc3ccc(Cl)cn3c2Nc2ccc(Cl)cc2)o1	·	PKM2 inh dose=–;PKM2 FLuc cs=–;PKM2 inh LDH=–
CC(=O)Nc1cc(C(=O)OCc2cccc([N+](=O)[O-])c2)ccc1C	–
CCOc1ccc(S(=O)(=O)NCc2csc(C)n2)cc1	–
COc1cc(/C=N/O)cc(Br)c1OCC(=O)NCc1ccccc1	–
O=C(CSc1ccc(F)cc1)N1CCC(c2nc3ccccc3s2)CC1	–
O=C(c1ccc2c(=O)n3c(nc2c1)CCCCC3)N1CCN(Cc2ccccc2)CC1	–
COCCn1c(SCC(=O)Nc2cccc(OC)c2)nc2c(oc3ccccc32)c1=O	–
COc1ccc2cc(C3CC(c4ccco4)=NN3C(=O)CCC(=O)O)c(Cl)nc2c1 (stereo not drawn)	–
SMILES	PKM2 inhibitor	others
Cc1ccn2c(NC3CCCCC3)c(-c3ccc(C)o3)nc2c1	·	PKM2 inh dose=–;PKM2 FLuc cs=–;PKM2 inh LDH=–
Cc1[nH]n2c(=O)c(C#N)c(-c3ccccc3)nc2c1-c1ccccc1	–
Cc1ccc2nc(-c3ccc(C)o3)c(Nc3ccc4c(c3)OCO4)n2c1	·	PKM2 inh dose=–;PKM2 FLuc cs=–;PKM2 inh LDH=–
CCSc1nnc(NC(=O)Cc2cccc(OC)c2)s1	–
Cc1ccc(-c2nc3cccc(C)n3c2Nc2ccc(F)cc2)o1	·	PKM2 inh dose=–;PKM2 FLuc cs=–;PKM2 inh LDH=9.19µM
Cc1ccc(-c2nc3ccccn3c2Nc2ccccc2)o1	–
COc1cc(S(=O)(=O)NC2CCCCC2)ccc1Cl	–
COc1ccccc1Oc1ccc(N/C=C/C(=O)c2ccc(C)o2)cc1	–
COc1ccc(S(=O)(=O)N(CC(=O)NC2CC2)c2ccc(C)cc2)cc1	–
COc1cccc(COCCN2CCN(S(=O)(=O)c3ccc(C)cc3)CCC2=O)c1	–
O=C(O)c1ccc(NC(=S)NC(=O)c2ccc(-c3ccccc3)cc2)cc1	–
Cc1cc(C)n2c(Nc3ccc4c(c3)OCCO4)c(-c3ccc(C)o3)nc2n1	–
Cc1ccc(-c2nc3ccc(Cl)cn3c2Nc2ccccc2)o1	·	PKM2 inh dose=–;PKM2 FLuc cs=–;PKM2 inh LDH=–
O=C(Nc1ccc2c(c1)OCO2)C1CC(c2ccccc2Cl)=NO1 (stereo not drawn)	–
Cc1ccc(-c2cc(-c3ccc(F)cc3)c(C#N)c(N)n2)o1	–
Cc1ccc(-c2cc(-c3ccc(Cl)cc3)c(C#N)c(N)n2)o1	–
COC(=O)c1nc(N)sc1-c1ccc(OC)cc1	–
Cc1ccc2nc(-c3ccco3)c(Nc3ccccc3)n2c1	·	PKM2 inh dose=–;PKM2 FLuc cs=–;PKM2 inh LDH=?
Cc1ccc2nc(-c3ccc(C)o3)c(Nc3ccc(F)cc3)n2c1	·	PKM2 inh dose=–;PKM2 FLuc cs=–;PKM2 inh LDH=?
C=C(Cl)COc1ccc2c(CCC)cc(=O)oc2c1	–
COCCNCCCCSc1ccc(Cl)cc1	–
c1coc(-c2nc3ccccc3nc2-c2ccco2)c1	–
